Here are results for 36 compounds from PubChem BioAssay (NCI).

Molecules are shown by their SMILES. The panel holds about 83,000 compounds, 20% with a hit somewhere; the sample as a whole holds those more often.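 Plates (96-well) were seeded with cells, treated with compound at one concentration, and incubated for 48 hours before percent growth was determined.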 A number with no mark means an inactive call. Activity calls are given as the source filed them. The calls were made as follows: active = growth percent below 10; inactive = the rest.

This assay relates to EKVX NSCLC. Put plainly: NCI-60 one-dose screen, 48 h (100 = growth as untreated, 0 = no growth, -100 = all killed). The following applies: 10 µM unless noted.
As for `O=C1C(Cl)=C(NCCCCCCNC2=C(Cl)C(=O)c3ccccc3C2=O)C(=O)c2ccccc21`, the growth was 91.9%.
Take `CCCC/C=C/[C@@H]1C[C@H]1CCO`: the growth is 101%.
Consider `C=C(C)[C@@H]1CC[C@]2(CO)CC[C@]3(C)[C@H](CC[C@@H]4[C@@]5(C)CC[C@H](NCO)C(C)(C)[C@@H]5CC[C@]43C)[C@@H]12`, for which the growth was 8.09% (active).
Next, `Cc1cccc(/C=C/c2c(C(=O)/C=C/c3ccccc3)c(C)nc3ccccc23)c1`: 0.995% (active).
Consider `Cc1ccc(-c2nc(N3CCCNCC3)c3oc(-c4ccc(C)cc4)nc3n2)cc1`, for which the growth was 116%.
Regarding `Cc1sc2nc(NCCc3c[nH]c4ccc(Cl)cc34)[nH]c(=O)c2c1C`, the growth was 41.7%.
Consider `COc1ccc(OC)c(Nc2nnc(-c3ccc(O)c(OC)c3)o2)c1`, for which the growth is 82.5%.
The figure for `COc1ccccc1NC(=O)N=Nc1c(O)[nH]c2ccccc12` is 83.9%; for `Nc1nc2ccccc2c2c1S(=O)(=O)c1ccc(Cl)cc1C2=O` it is 48.2%; for `Nc1n[nH]c2cccc(C#Cc3cccc(C(=O)Nc4cc(C(F)(F)F)cc(C(F)(F)F)c4)c3)c12` it is 92%.
With `CS(=O)(=O)Nc1cc(-c2ccc3ncnc(Nc4ccc5c(cnn5Cc5ccc(F)cc5)c4)c3c2)cnc1Cl`, the growth was 62.5%.
In the case of `Fc1cc2c(cc1Cl)N(c1ncnc3ccc(-c4ccc5n[nH]nc5c4)cc13)CC2`, the growth is 52.8%.
The figure for `CCN1C(=S)N(c2ccccc2)C2NC(=S)N(/N=C/C=C/c3ccccc3OC)C21` (stereo unspecified) is 48.2%.
The figure for `O=c1c2cccc3c(N4CCCC4)ccc(c32)c2nc3ccccc3n12` is 75.9%; for `OB1OCc2cc(/C=C/c3cccc(C(F)(F)F)c3)ccc21` it is 26.5%.
The figure for `O=C(/C=C/c1ccccc1)Nc1ncc(Cc2ccccc2Cl)s1` is 38.2%; for `CN(C)CCNC(=O)c1ccc(-c2nc3ccc4[nH]ncc4c3c3c2C2CCC3C2)cc1` (stereo unspecified) it is 68.4%; for `COC12C=C/C(=C(/C(=O)OCc3ccncc3)C(=O)CCCCCCCCC3(OC)C=C/C(=C(/C(=O)OCc4ccncc4)C(=O)CCCCCCCC1)O3)O2` it is -22.1% (active).
For `O=C(/C=C/c1cccc(Cl)c1)c1cccc(OCCCOc2cccc(C(=O)/C=C/c3cccc(Cl)c3)c2)c1`, the growth was 99%.
In the case of `CCn1c(SCC(=O)N/N=C(\C)c2ccc(Cl)cc2)nc2c1c(=O)n(C)c(=O)n2C`, the growth is 97.9%.
The figure for `Cc1ccc(C[P+](c2ccccc2)(c2ccccc2)c2ccccc2)cc1` is 6.8% (active); for `Clc1ccc2c(NC3CCC(N4CCOCC4)CC3)ccnc2c1` (stereo unspecified) it is 72.6%; for `Cc1ccc(C2=Nc3c(N)ncnc3NC(c3cccc(Nc4ccnc5cc(C(F)(F)F)ccc45)c3)C2)cc1` (stereo unspecified) it is 25.2%.
Consider `COc1ccc(-c2noc(C(=O)O)c2-c2cc(OC)c(OC)c(OC)c2)cc1`, for which the growth was 44.1%.
With `CCOC(=O)c1nn(-c2ccc(S(N)(=O)=O)cc2)c2nc(C)cc(=O)n12`, the growth is 104%.
The figure for `CCSC(SCC)c1ccc(Cl)cc1` is 106%; for `CSc1nc2ccccc2cc1/C=C1/C=C(c2ccccc2)NC1=O` it is 84.9%.
Next, `COC1/C=C/OC2(C)Oc3c(C)c(O)c4c(O)c(c(/C=N/Nc5ccc([N+](=O)[O-])cc5[N+](=O)[O-])c(O)c4c3C2=O)NC(=O)C(C)=C/C=C/C(C)C(O)C(C)C(O)C(C)C(OC(C)=O)C1C` (stereo unspecified): 45.1%; `O=C1C(Cl)=C(Nc2ccc(S(=O)(=O)N3CCOCC3)cc2)C(=O)c2ccccc21`: 53.5%; `c1csc(-c2ccc(CNc3c4ccccc4nc4ccccc34)cc2)c1`: 59%.
Next, `Nc1ncc(-c2ccc3ncnc(Nc4cccc(Cl)c4)c3c2)cn1`: 1.79% (active); `CCOC(=O)C#Cc1c(C(=O)OCC)nnn1Cc1ccc([N+](=O)[O-])cc1`: 106%.
Take `O=C(CSc1nc2ccc([N+](=O)[O-])cc2[nH]1)Nc1ccc([N+](=O)[O-])cc1`: the growth is 20.3%.
For `CC(C)(Sc1cc(C(C)(C)C)c(OC(=O)CCCC(=O)O)c(C(C)(C)C)c1)Sc1cc(C(C)(C)C)c(OC(=O)CCCC(=O)O)c(C(C)(C)C)c1`, the growth is 47.2%.
In the case of `O=C(N(c1ccccc1)c1ccccc1)n1cc(I)c2nc(Cl)nc(Cl)c21`, the growth was 71.1%.
The figure for `NC(=O)CSc1oc(-c2ccccc2)nc1S(=O)(=O)c1ccc(Br)cc1` is 95.4%.
